Here are results for 3 compounds from PubChem BioAssay.

Where “and” joins values, the source holds several entries; their conditions need not be identical. Equal entries are not always repeated. Calls of active or inactive are those of the source. Rule as the data show it: active = inhibition above about 80%; inactive = the rest.

One assay in a line: MDA-MB-436 breast carcinoma cell growth inhibition, synergistic combos for chromothripsis tumors, BGB or cisplatin combos (AID 1671458).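 Also: cells exposed for 96 hours; 0% = vehicle DMSO and 100% = killing by high DMSO.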 To be noted: MDA-MB-436 breast carcinoma growth inhibition, drug combinations; measured here: cisplatin combination; at 5 µM; stronger effect = higher value.
On to `COc1c(N2CC3CCCNC3C2)c(F)cc2c(=O)c(C(=O)O)cn(C3CC3)c12` (stereo unspecified), for which the inhibition (commonly the change of the read-out against control, counted positive when it falls) is -28.3% and -11.1%.
Same read-out and setting: the value for `Cc1ccc(NC(=O)CCCCCC(=O)Nc2ccccc2N)cc1` was 15.1%; that for `Nc1ccccc1NC(=O)CCCCCCC(=O)Nc1ccccc1` was -8.44% and 23.3%.

The nature of another assay: UWB1.289_BRCA1 ovarian cancer growth, cell-based, BGB or cisplatin combinations (AID 1671459). Particulars: UWB1.289 BRCA1 ovarian carcinoma, drug combinations, BGB combination, concentration series, at 5 µM, stronger effect = higher value.
As to `COc1c(N2CC3CCCNC3C2)c(F)cc2c(=O)c(C(=O)O)cn(C3CC3)c12` (stereo unspecified), the inhibition was 5.74% and 12.9%.
Still for that read-out and setting: the value for `Cc1ccc(NC(=O)CCCCCC(=O)Nc2ccccc2N)cc1` was 23.3%; that for `Nc1ccccc1NC(=O)CCCCCCC(=O)Nc1ccccc1` was 0.199% and 30.8%.

Still in this assay, the particulars now being: UWB1.289 BRCA1 ovarian carcinoma, drug combinations, at 0.5 µM, stronger effect = higher value.
In the case of `COc1c(N2CC3CCCNC3C2)c(F)cc2c(=O)c(C(=O)O)cn(C3CC3)c12` (stereo unspecified), the inhibition is -0.42% (inactive) and 3.8% (inactive).
With `Cc1ccc(NC(=O)CCCCCC(=O)Nc2ccccc2N)cc1`, the inhibition was -23.2% (inactive).
On the same count and under the same terms, with `Nc1ccccc1NC(=O)CCCCCCC(=O)Nc1ccccc1` the figure was -7.51% (inactive) and -1.85% (inactive).

Staying with this assay, now noted: UWB1.289 BRCA1 ovarian carcinoma, drug combinations, cisplatin combination, concentration series, at 5 µM, stronger effect = higher value.
Take `COc1c(N2CC3CCCNC3C2)c(F)cc2c(=O)c(C(=O)O)cn(C3CC3)c12` (stereo unspecified): the inhibition is 1.62% and 11.9%.
Consider `Cc1ccc(NC(=O)CCCCCC(=O)Nc2ccccc2N)cc1`, for which the inhibition stood at 51.6%.
On the same count and under the same terms, with `Nc1ccccc1NC(=O)CCCCCCC(=O)Nc1ccccc1` the figure was 21% and 30.8%.

Another assay can be described thus: human astrocyte viability loss, single and combined drugs, cytotoxicity control for chromothriptic childhood tumor combination screen, cell-based, BGB or cisplatin IC20 combos (AID 1671460).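 Also: cells exposed to compounds for 96 hours before viability readout; 0% = vehicle and 100% = killing control.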 To be noted: Human astrocytes, drug combinations, at 0.5 µM, stronger effect = higher value.
In the case of `COc1c(N2CC3CCCNC3C2)c(F)cc2c(=O)c(C(=O)O)cn(C3CC3)c12` (stereo unspecified), the inhibition was 9.7% (inactive) and 6.47% (inactive).
As for `Cc1ccc(NC(=O)CCCCCC(=O)Nc2ccccc2N)cc1`, the inhibition is -11.1% (inactive).
The same measure, in the same setting: with `Nc1ccccc1NC(=O)CCCCCCC(=O)Nc1ccccc1` the figure was 4.47% (inactive) and 4% (inactive).

The same assay, now with this note: Human astrocytes, drug combinations, measured here: combo with BGB IC20, at 0.5 µM, stronger effect = higher value.
In the case of `COc1c(N2CC3CCCNC3C2)c(F)cc2c(=O)c(C(=O)O)cn(C3CC3)c12` (stereo unspecified), the inhibition is 1.83% and 2.24%.
Consider `Cc1ccc(NC(=O)CCCCCC(=O)Nc2ccccc2N)cc1`, for which the inhibition is -7.99%.
On to `Nc1ccccc1NC(=O)CCCCCCC(=O)Nc1ccccc1`, for which the inhibition is 8.04% and 0.536%.

The same assay, now with this note: Human astrocytes, drug combinations, measured here: combo with cisplatin IC20, at 0.5 µM, stronger effect = higher value.
Consider `COc1c(N2CC3CCCNC3C2)c(F)cc2c(=O)c(C(=O)O)cn(C3CC3)c12` (stereo unspecified), for which the inhibition is 4.24% and 3.81%.
The same measure, in the same setting: with `Cc1ccc(NC(=O)CCCCCC(=O)Nc2ccccc2N)cc1` the figure was -17.6%; with `Nc1ccccc1NC(=O)CCCCCCC(=O)Nc1ccccc1`, -1.54% and 9.6%.

A further assay can be described thus: growth inhibition of BT084 medulloblastoma cells, cell-based, ICGC_MB145, cisplatin and BGB IC40 combos (AID 1671461).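 Also: cells exposed to drugs for 96 hours; 0% = vehicle DMSO and 100% = high DMSO full killing control.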 Particulars: drug combinations, at 0.5 µM, stronger effect = higher value.
Take `COc1c(N2CC3CCCNC3C2)c(F)cc2c(=O)c(C(=O)O)cn(C3CC3)c12` (stereo unspecified): the inhibition is -19% (inactive) and -8.29% (inactive).
The same measure, in the same setting: the value for `Cc1ccc(NC(=O)CCCCCC(=O)Nc2ccccc2N)cc1` was -11.1% (inactive); that for `Nc1ccccc1NC(=O)CCCCCCC(=O)Nc1ccccc1` was 4.38% (inactive) and 12.8% (inactive).

The same assay, now with this note: drug combinations, cisplatin combination, at 0.5 µM, stronger effect = higher value.
Regarding `COc1c(N2CC3CCCNC3C2)c(F)cc2c(=O)c(C(=O)O)cn(C3CC3)c12` (stereo unspecified), the inhibition is -46.7% and 7.45%.
On the same count and under the same terms, with `Cc1ccc(NC(=O)CCCCCC(=O)Nc2ccccc2N)cc1` the figure was 8.17%.
The same measure, in the same setting: the value for `Nc1ccccc1NC(=O)CCCCCCC(=O)Nc1ccccc1` was -7.78% and 20.7%.

Still in this assay, the particulars now being: drug combinations, cisplatin combination, at 5 µM, stronger effect = higher value.
For the compound `COc1c(N2CC3CCCNC3C2)c(F)cc2c(=O)c(C(=O)O)cn(C3CC3)c12` (stereo unspecified), the inhibition is -18.8% and -23%.
Still for that read-out and setting: with `Cc1ccc(NC(=O)CCCCCC(=O)Nc2ccccc2N)cc1` the figure was 68.8%.
As for `Nc1ccccc1NC(=O)CCCCCCC(=O)Nc1ccccc1`, the inhibition is -10.7% and 73.5%.

Still in this assay, the particulars now being: drug combinations, measured here: BGB IC40 combination 0.05 uM, at 0.05 µM, stronger effect = higher value.
As to `COc1c(N2CC3CCCNC3C2)c(F)cc2c(=O)c(C(=O)O)cn(C3CC3)c12` (stereo unspecified), the inhibition is -35.2% and -12.7%.
Same read-out and setting: the value for `Cc1ccc(NC(=O)CCCCCC(=O)Nc2ccccc2N)cc1` was -52.4%.
On the same count and under the same terms, the value for `Nc1ccccc1NC(=O)CCCCCCC(=O)Nc1ccccc1` was 4.05% and -2.15%.

The assay is the same for the next values; noted with them: drug combinations, single agent, at 5 µM, stronger effect = higher value.
With `COc1c(N2CC3CCCNC3C2)c(F)cc2c(=O)c(C(=O)O)cn(C3CC3)c12` (stereo unspecified), the inhibition was -4.05% and -7.99%.
Same read-out and setting: with `Cc1ccc(NC(=O)CCCCCC(=O)Nc2ccccc2N)cc1` the figure was 25.1%; with `Nc1ccccc1NC(=O)CCCCCCC(=O)Nc1ccccc1`, 24.6% and 32.9%.

Another assay in a line: growth inhibition of RCMB18 medulloblastoma cells, cell-based, cisplatin and BGB IC40 combos (AID 1671462).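 Also: cells exposed to compound for four days.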 To be noted: at 0.5 µM, stronger effect = higher value.
For the compound `COc1c(N2CC3CCCNC3C2)c(F)cc2c(=O)c(C(=O)O)cn(C3CC3)c12` (stereo unspecified), the inhibition is -5.76% (inactive) and -15.1% (inactive).
The same measure, in the same setting: with `Cc1ccc(NC(=O)CCCCCC(=O)Nc2ccccc2N)cc1` the figure was 6.99% (inactive).
In the case of `Nc1ccccc1NC(=O)CCCCCCC(=O)Nc1ccccc1`, the inhibition is 7.96% (inactive) and 7.04% (inactive).

Still in this assay, the particulars now being: cisplatin combo, at 5 µM, stronger effect = higher value.
As to `COc1c(N2CC3CCCNC3C2)c(F)cc2c(=O)c(C(=O)O)cn(C3CC3)c12` (stereo unspecified), the inhibition is -131% and -3.44%.
Same read-out and setting: with `Cc1ccc(NC(=O)CCCCCC(=O)Nc2ccccc2N)cc1` the figure was 67.3%; with `Nc1ccccc1NC(=O)CCCCCCC(=O)Nc1ccccc1`, 43.6% and 67.7%.

Staying with this assay, now noted: measured here: BGB IC40 combination, at 0.05 µM, stronger effect = higher value.
For the compound `COc1c(N2CC3CCCNC3C2)c(F)cc2c(=O)c(C(=O)O)cn(C3CC3)c12` (stereo unspecified), the inhibition is 9.3% and -24.7%.
The same measure, in the same setting: with `Cc1ccc(NC(=O)CCCCCC(=O)Nc2ccccc2N)cc1` the figure was -18.3%.
As to `Nc1ccccc1NC(=O)CCCCCCC(=O)Nc1ccccc1`, the inhibition is -7.17% and -10.2%.

The same assay, now with this note: measured here: combination with cisplatin, at 0.5 µM, stronger effect = higher value.
Regarding `COc1c(N2CC3CCCNC3C2)c(F)cc2c(=O)c(C(=O)O)cn(C3CC3)c12` (stereo unspecified), the inhibition was -0.114% and -16.6%.
Same read-out and setting: with `Cc1ccc(NC(=O)CCCCCC(=O)Nc2ccccc2N)cc1` the figure was 0.344%; with `Nc1ccccc1NC(=O)CCCCCCC(=O)Nc1ccccc1`, 5.88% and 41.6%.

The assay is the same for the next values; noted with them: single agent, at 5 µM, stronger effect = higher value.
With `COc1c(N2CC3CCCNC3C2)c(F)cc2c(=O)c(C(=O)O)cn(C3CC3)c12` (stereo unspecified), the inhibition is -15% and -12.8%.
Still for that read-out and setting: the value for `Cc1ccc(NC(=O)CCCCCC(=O)Nc2ccccc2N)cc1` was 35.9%; that for `Nc1ccccc1NC(=O)CCCCCCC(=O)Nc1ccccc1` was 30.6% and 7.16%.
